# About 83,000 compounds went through this panel and 20% of them were active in at least one assay; those are over-represented in the sample as a whole.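 Negative percent growth values reflect cell death: -40 means 40% of the cells present at the start died, and -100 means all died.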 Values without a mark were called inactive. Active and inactive are the calls of the source. Rule for the calls: active = growth percent below 10; inactive = the rest.
# Experiments:
# Assay in all cases: NCI-60 one-dose screen, 48 h (100 = growth as untreated, 0 = no growth, -100 = all killed)
# [1] = test system: SK-MEL-2 melanoma; conditions: 10 µM unless noted
# [2] = test system: SN12C renal; conditions: 10 µM unless noted
# [3] = test system: UO-31 renal; conditions: 10 µM unless noted
# [4] = test system: TK-10 renal; conditions: 10 µM unless noted
# [5] = test system: ACHN renal; conditions: 10 µM unless noted
# [6] = test system: CAKI-1 renal; conditions: 10 µM unless noted
# [7] = test system: A498 renal; conditions: 10 µM
# [8] = test system: HL-60(TB) leukemia; conditions: 10 µM unless noted
# [9] = test system: CCRF-CEM leukemia; conditions: 10 µM unless noted
# [10] = test system: MOLT-4 leukemia; conditions: 10 µM unless noted
# [11] = test system: SR leukemia; conditions: 10 µM unless noted
# [12] = test system: RPMI-8226 leukemia; conditions: 10 µM unless noted
# [13] = test system: OVCAR-8 ovarian; conditions: 10 µM unless noted
# [14] = test system: OVCAR-5 ovarian; conditions: 10 µM unless noted
# [15] = test system: OVCAR-4 ovarian; conditions: 10 µM unless noted
# [16] = test system: SK-OV-3 ovarian; conditions: 10 µM unless noted
# [17] = test system: OVCAR-3 ovarian; conditions: 10 µM unless noted
# [18] = test system: HS 578T breast; conditions: 10 µM unless noted
# [19] = test system: IGROV1 ovarian; conditions: 10 µM unless noted
# [20] = test system: EKVX NSCLC; conditions: 10 µM unless noted
SMILES,growth [1],growth [2],growth [3],growth [4],growth [5],growth [6],growth [7],growth [8],growth [9],growth [10],growth [11],growth [12],growth [13],growth [14],growth [15],growth [16],growth [17],growth [18],growth [19],growth [20]
CCCCCCCCCCCCCC[P+](CCCCCC)(CCCCCC)CCCCCC,-3.57% (active),-79.1% (active),-36.6% (active),-43.3% (active),-26% (active),4.01% (active),-48.3% (active),43.1%,26.5%,51.6%,62.4%,59.4%,-79.9% (active),-7.29% (active),-91.8% (active),-3.34% (active),-100% (active),-35.8% (active),,
C[C@]12CC[C@@H]3c4ccc(Oc5nc(N6CC6)nc(N6CC6)n5)cc4CC[C@H]3[C@@H]1CCC2=O,56.4%,21.5%,28.6%,59.6%,16.3%,10.9%,-18.5% (active),-35.6% (active),3.37% (active),-25.2% (active),-5.09% (active),0.429% (active),36.4%,101%,31.6%,36.1%,15.6%,45.4%,27.8%,
COc1ccc(C2=N[C@@H](Cc3ccccc3)C(=O)Nc3ccsc32)cc1,-4.24% (active),54.3%,,70.3%,55.7%,50.7%,35.8%,8.11% (active),32.1%,35.7%,8.97% (active),41.7%,70.4%,84.1%,69.9%,67.4%,3.83% (active),65.4%,66%,
COc1ccc(-n2c(C)nc3cc(OC)c(OC)cc3c2=O)cc1OC,,105%,94.4%,102%,109%,97.3%,95.8%,100%,98.1%,97.2%,95.5%,104%,102%,104%,101%,102%,106%,101%,102%,108%
CC12CC(=O)C3(SC#N)C(CCC4=CC(=O)CCC43C)C1CCC2=O (centres undefined),125%,85%,,81.4%,49.2%,,95.3%,43.2%,,22.2%,86.1%,77.5%,,103%,73.8%,109%,42.1%,,99.2%,
O=C1OCCC1Br (centres undefined),96.5%,103%,96.4%,104%,102%,,101%,78.1%,,107%,92.3%,97.2%,96.2%,104%,107%,99.4%,112%,,110%,
O=C(O)CNC(=O)C(Cl)(Cl)Cl,111%,100%,,95.6%,92.7%,89.1%,96.2%,80.8%,,91.7%,89.8%,92.3%,90.3%,97.1%,99.5%,108%,108%,,100%,
CCCCCC1(CCBr)C(=O)NC(=O)NC1=O,105%,107%,86.7%,111%,102%,,88.4%,,102%,104%,94.7%,97.5%,97.3%,,111%,99.1%,104%,,112%,
CC(=O)O[C@H]1CC[C@]2(C)[C@H]3CC[C@]4(C)[C@@H](OC(C)=O)CC[C@H]4[C@@H]3[C@@H](C)[C@]2(O)C1,99.1%,101%,88.7%,112%,112%,,105%,,93.1%,87.9%,96.1%,100%,115%,108%,,117%,127%,110%,116%,
CC(C)(C)N1CC1C#N (centres undefined),,103%,92.1%,98%,101%,92.6%,105%,98.3%,101%,98.4%,97.6%,99.2%,,99.5%,119%,101%,101%,104%,103%,
C[C@@H]1C[C@@]2(C)[C@@H](CC[C@@H]3[C@@H]2CC[C@]2(C)C(=O)CC[C@@H]32)CC1=O,,103%,96.3%,94%,103%,-30.7% (active),71.9%,74.6%,83.7%,66.2%,108%,137%,62.6%,93.6%,103%,120%,112%,,76.7%,86.5%
CC(=O)OCC1O[C@@H]([S-])C(OC(C)=O)[C@H](OC(C)=O)[C@@H]1OC(C)=O.[Au+].c1ccc(CN2[CH-]N(Cc3ccccc3)C(c3ccccc3)=C2c2ccccc2)cc1,,23.6%,45%,29.6%,30.1%,,42.1%,,7.57% (active),11.2%,,-2.4% (active),,93%,60.2%,56.9%,-18.5% (active),43.5%,14.3%,
NC(=O)c1c(Br)n(C2OC(CO)C(O)C2O)c2ncnc(N)c12 (centres undefined),,13.4%,1.86% (active),30.4%,12.1%,,-29.9% (active),-37.2% (active),-34.4% (active),,,,5.8% (active),24.4%,16.1%,-8.9% (active),-43.3% (active),-8.41% (active),-48.3% (active),-2.28% (active)
ClCCN(CCCl)Cc1ccc(Nc2ccnc3cc(Cl)ccc23)cc1,-19.5% (active),,,59.5%,5.15% (active),,77.1%,,,-33.5% (active),-15.9% (active),0.54% (active),37.9%,74.1%,48.2%,53.5%,39.7%,,55.4%,
C/C1=C/C(=O)O[C@@H]2C[C@@H](CC[C@H](C)/C=C\C=C\CC1)O[C@@](O)([C@@H]1CSC(=O)N1CO)C2,,47.8%,-83.5% (active),-39.1% (active),10.6%,-48.3% (active),-46.2% (active),,11.1%,33.4%,,50.7%,42.8%,-3.16% (active),20.4%,-14.1% (active),-7.34% (active),-48.7% (active),,6.56% (active)
C=C1C(=O)O[C@H]2[C@H]1CC/C(COC(=O)C(=O)c1cn(Cc3ccccc3)c3ccccc13)=C\CC[C@@]1(C)O[C@@H]21,,-70.3% (active),-91.3% (active),-62.2% (active),-61.5% (active),-34.6% (active),52.4%,-26.6% (active),-30.6% (active),-17.3% (active),4.96% (active),-36.2% (active),-2.2% (active),-32.6% (active),7.79% (active),86.9%,-82.7% (active),5.95% (active),-85.5% (active),-40.7% (active)
CO[C@H](C(=O)O)[C@@H]1Cc2cc3cc(OC4CC(OC5CC(O)C(O)C(C)O5)C(O)C(C)O4)c(C)c(O)c3c(O)c2C(=O)[C@H]1OC1CC(OC2CC(OC3CC(C)(O)C(O)C(C)O3)C(O)C(C)O2)C(O)C(C)O1 (some centres undefined),,15.3%,8.85% (active),24.2%,2.89% (active),25.7%,-55.7% (active),41.3%,23.8%,1.78% (active),10.4%,6.67% (active),13.5%,17.6%,19.7%,23.7%,10%,-1.09% (active),35.4%,31.3%
COc1ccc(C(=O)c2sc3nc4c(cc3c2N)N2CCC4CC2)cc1OC,,,52.8%,91.7%,81.8%,79.7%,116%,94.5%,74.7%,77.3%,83.4%,51.4%,85.7%,107%,85.7%,96.2%,100%,100%,104%,

# From PubChem BioAssay (NCI)
